Laboratory results from PubChem BioAssay (NCATS).
Results filed as inconclusive are left out. Active and inactive are the calls of the source. The call rests on the fitted dose curve; in most records, active means well fitted curve in the direction sought with a large enough effect; inconclusive means small, poorly fitted or top-dose-only effect, or another doubt; inactive means no such curve, though single readings can be large; an effect the other way counts as inactive or inconclusive. Numbered stars: 1 amine (or outer) side, 2 acyl side, 3 side chain; on linkers, the order of the positions; unused ones are H or OH. Bridge positions count the residues as written; N and C are the ends. Peptide text beside a SMILES is read from it. X4 = O=C(CCC[*:2])[*:1]

How the values were obtained:
[1] = biological target: Cellular tumor antigen p53 (Homo sapiens) (UniProt P04637); test: Primary qHTS for small molecule compounds that upregulate eGFP-tagged delta133p53alpha (in N-terminal) cells. (AID 2060322); settings: NCI-H358 eGFP-delta133p53alpha fluorescence, 24 h; activation: active compounds read high;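 further: series mostly up to about 56 µM; 0% = DMSO vehicle and 100% = reference activator; nearly all actives have a fitted effect of over 75% in size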
Sequence of Cellular tumor antigen p53 (Homo sapiens) (P04637 whole entry, looked up): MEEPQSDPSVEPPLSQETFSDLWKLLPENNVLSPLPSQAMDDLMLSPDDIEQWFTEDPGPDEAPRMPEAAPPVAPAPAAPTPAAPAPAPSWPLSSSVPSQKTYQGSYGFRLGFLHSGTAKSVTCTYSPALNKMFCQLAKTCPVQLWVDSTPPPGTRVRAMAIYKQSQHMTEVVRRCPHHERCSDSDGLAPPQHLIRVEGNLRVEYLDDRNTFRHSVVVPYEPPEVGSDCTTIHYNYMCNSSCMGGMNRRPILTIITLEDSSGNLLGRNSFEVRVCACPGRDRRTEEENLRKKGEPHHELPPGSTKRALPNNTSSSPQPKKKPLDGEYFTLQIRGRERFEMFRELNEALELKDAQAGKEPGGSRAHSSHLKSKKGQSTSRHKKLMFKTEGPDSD
How it was run: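 NCI-H358 cells pre-induced 24 h with 10 ng/ml doxycycline to express N-terminal eGFP-delta133p53alpha, then dosed 24 h at 37C without doxycycline; fixed, Hoechst-stained, GFP intensity by laser scanning cytometry, normalized to DMSO (0%) and 57.5 uM 5-azacytidine (100%).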

[2] = biological target: Aldehyde dehydrogenase, mitochondrial (Homo sapiens) (UniProt P05091); test: qHTS for Inhibitors of the Aldehyde Dehydrogenase Family (ALDH2) Primary screen (AID 2061308);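 further: plate controls were vehicle for no effect and reference inhibitor for full effect; nearly all actives have a fitted effect of over 55% in size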
[3] = biological target: Retinaldehyde dehydrogenase 3 (Homo sapiens) (UniProt P47895); test: qHTS for Inhibitors of the Aldehyde Dehydrogenase Family (ALDH1A3) Primary screen (AID 2061315);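 further: plate controls were DMSO vehicle for no effect and reference inhibitor for full effect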

COc1ccc([C@@]2(O)c3c(ccc(CC=C(C)C)c3O)NC(=O)[C@@H]2OC)cc1
inactive: activation [1] -19.1% | Potency [2] | Potency [3]

CC(=O)O[C@@H]1C[C@@]23C[C@@]24CC[C@H](OC2OC[C@@H](O)[C@H](O)[C@H]2O)C(C)(C)[C@@H]4CC[C@H]3[C@]2(C)CC3OC4(C[C@@H](C)C3[C@@]12C)OCC1(C)OC14 (some centres undefined)
inactive: activation [1] 13.4% | Potency [2] | Potency [3]

COC(=O)[C@]1(C)CCC[C@@]2(C)[C@@H]3CC[C@@H]4C[C@@]3(CC[C@@H]21)C[C@H]4C(=O)O
inactive: activation [1] -17.6% | Potency [2] | Potency [3]

Cn1ccc(NC(=O)c2cc(Oc3ccc(C(=O)N4CCC4)c(F)c3)c3c(c2)OC(C)(C)C3)n1
inactive: activation [1] -12.3% | Potency [2] | Potency [3]

C/C(=C\CCC(C)(O)c1ccc(C)cc1)C(=O)O (centres undefined)
inactive: activation [1] -12.2% | Potency [2] | Potency [3]

CC[C@H](C)[C@@H]1NC(=O)[C@H](Cc2ccc(OC)cc2)NC(=O)CCCSC[C@@H](C(=O)N2CCC[C@H]2C(=O)N[C@@H](CC(C)C)C(=O)NCC(N)=O)NC(=O)[C@H](CC(N)=O)NC(=O)[C@H](CCC(N)=O)NC1=O (Y(Me)IQNCPLG-NH2; linker N-5 via X4)
inactive: activation [1] -10.3% | Potency [2] | Potency [3]

CC/C=C\CC1C(=O)C=CC1(CCCCC1CCC(=O)O1)OC(C)=O (centres undefined)
inactive: activation [1] 9.92% | Potency [2] | Potency [3]

C=CCc1ccc(O[C@@H]2O[C@H](CO[C@@H]3O[C@@H](C)[C@H](O)[C@@H](O)[C@H]3O)[C@@H](O)[C@H](O)[C@H]2O)cc1
inactive: activation [1] 3.57% | Potency [2] | Potency [3]
